Laboratory results taken from PubChem BioAssay AID1835 (Johns Hopkins Ion Channel Center, 2009).
The whole screen tested about 2,400 compounds, of which about 750 (31%) were called active. The list shows a part of the results. Unmarked numbers belong to inactive results.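 The calls were made as follows: active = median signal gain over dofetilide-blocked control wells reaching their mean plus 3 SD, so readout 1 at least 0; inactive = the rest.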

The compounds below were run against Voltage-gated inwardly rectifying potassium channel KCNH2 (Homo sapiens) (UniProt Q12809) (assay: modulators restoring hERG flux under dofetilide – cell-based, thallium flux, duplicate retest, dofetilide IC70, confirmation (AID 1835)). Conditions: hERG cell line, FluxOR thallium flux, dofetilide-blocked; at 10 µM; hits give high values.
Voltage-gated inwardly rectifying potassium channel KCNH2 (Homo sapiens), sequence (Q12809 whole entry, looked up): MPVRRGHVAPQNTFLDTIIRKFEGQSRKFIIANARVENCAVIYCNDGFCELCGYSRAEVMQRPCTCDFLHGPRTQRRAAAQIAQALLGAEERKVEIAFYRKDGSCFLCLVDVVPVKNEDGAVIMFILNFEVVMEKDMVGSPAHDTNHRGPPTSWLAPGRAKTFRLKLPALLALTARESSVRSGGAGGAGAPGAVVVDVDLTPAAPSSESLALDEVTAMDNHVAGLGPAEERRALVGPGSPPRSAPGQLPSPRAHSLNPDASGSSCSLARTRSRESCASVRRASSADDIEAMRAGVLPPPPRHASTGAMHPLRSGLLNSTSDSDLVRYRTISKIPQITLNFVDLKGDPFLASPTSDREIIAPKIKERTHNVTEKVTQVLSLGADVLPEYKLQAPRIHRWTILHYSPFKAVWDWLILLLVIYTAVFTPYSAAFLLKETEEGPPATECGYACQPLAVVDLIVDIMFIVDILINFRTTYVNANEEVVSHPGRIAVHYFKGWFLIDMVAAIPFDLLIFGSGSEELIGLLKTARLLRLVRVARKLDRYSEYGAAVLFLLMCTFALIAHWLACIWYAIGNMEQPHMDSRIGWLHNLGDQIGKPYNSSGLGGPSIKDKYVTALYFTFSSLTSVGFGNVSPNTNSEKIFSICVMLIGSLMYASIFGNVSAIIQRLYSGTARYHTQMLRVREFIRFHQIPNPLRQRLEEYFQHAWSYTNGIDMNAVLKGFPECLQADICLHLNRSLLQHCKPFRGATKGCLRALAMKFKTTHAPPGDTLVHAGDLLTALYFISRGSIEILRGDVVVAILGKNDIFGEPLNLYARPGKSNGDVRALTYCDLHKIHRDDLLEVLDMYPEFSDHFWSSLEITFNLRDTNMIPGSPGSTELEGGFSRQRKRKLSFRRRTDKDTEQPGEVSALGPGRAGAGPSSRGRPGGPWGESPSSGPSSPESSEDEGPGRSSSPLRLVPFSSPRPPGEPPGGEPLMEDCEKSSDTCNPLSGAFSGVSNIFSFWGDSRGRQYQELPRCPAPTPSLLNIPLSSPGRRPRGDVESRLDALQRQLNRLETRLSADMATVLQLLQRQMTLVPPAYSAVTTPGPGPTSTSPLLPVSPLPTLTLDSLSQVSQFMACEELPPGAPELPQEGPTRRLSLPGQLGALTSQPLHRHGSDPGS

Q: With `O=C(NN=C1c2ccccc2-c2ccccc21)c1ccccc1` as the compound, how does the activity increase over dofetilide control, less the hit threshold read?
A: The activity increase over dofetilide control, less the hit threshold was -5%.

Q: Which activity increase over dofetilide control, less the hit threshold does the source give for `Cc1cccc(NC(=S)c2nc3ccccc3s2)c1` here?
A: The activity increase over dofetilide control, less the hit threshold was -12%.

Q: For `O=C(Cc1ccccc1)Nn1c(-c2ccccc2)nc2ccccc2c1=O`, which activity increase over dofetilide control, less the hit threshold is on record?
A: Its activity increase over dofetilide control, less the hit threshold is -15%.

Q: `CC(C)N1CC(C(=O)Nc2ccc(Cl)c(Cl)c2)CC1=O` (stereo unspecified) was tested. Which activity increase over dofetilide control, less the hit threshold did it give?
A: The activity increase over dofetilide control, less the hit threshold was -8%.

Q: With `Cc1ccc(C)c2sc(NC(=O)c3nc4ccccc4s3)nc12` as the compound, how does the activity increase over dofetilide control, less the hit threshold read?
A: The activity increase over dofetilide control, less the hit threshold was 35% (active).

Q: For `O=C(COC(=O)C1CCC(=O)N1)Nc1cc(Cl)ccc1Cl` (stereo unspecified), which activity increase over dofetilide control, less the hit threshold is on record?
A: Its activity increase over dofetilide control, less the hit threshold is -13%.

Q: Which activity increase over dofetilide control, less the hit threshold does the source give for `CCOC(=O)c1sc2nc(N3CCOCC3)c3c(c2c1N)CCN(Cc1ccccc1)C3` here?
A: The activity increase over dofetilide control, less the hit threshold was -5%.

Q: Which activity increase over dofetilide control, less the hit threshold does the source give for `O=C(NC(=S)NCc1ccccc1)c1ccc(Br)o1` here?
A: Its activity increase over dofetilide control, less the hit threshold is 91% (active).

Q: `Nc1ccc(Cl)c(NC(=O)c2cccs2)c1` was tested. Which activity increase over dofetilide control, less the hit threshold did it give?
A: The activity increase over dofetilide control, less the hit threshold was -11%.

Q: With `Fc1ccc(-n2cc(-c3ccccc3)c3c(=S)nc[nH]c32)cc1` as the compound, how does the activity increase over dofetilide control, less the hit threshold read?
A: Its activity increase over dofetilide control, less the hit threshold is -1%.

Q: For `CSc1ccccc1-n1nnnc1SCC(=O)Nc1cc(C)ccc1C`, which activity increase over dofetilide control, less the hit threshold is on record?
A: Its activity increase over dofetilide control, less the hit threshold is -30%.

Q: How did the activity increase over dofetilide control, less the hit threshold turn out when `Cc1cccc(C)c1NC(=S)NC(=O)c1ccc(Br)o1` was run?
A: Its activity increase over dofetilide control, less the hit threshold is 73% (active).

Q: Which activity increase over dofetilide control, less the hit threshold does the source give for `Cc1csc(NC(=O)c2cn3ccccc3n2)n1` here?
A: Its activity increase over dofetilide control, less the hit threshold is -12%.

Q: `CC(C)OC(=O)c1c(NS(=O)(=O)c2ccccc2)sc2c1CCCC2` was tested. Which activity increase over dofetilide control, less the hit threshold did it give?
A: Its activity increase over dofetilide control, less the hit threshold is 37% (active).

Q: How did the activity increase over dofetilide control, less the hit threshold turn out when `CC(C)Nc1nc(SCC(N)=O)nc(N2CCOCC2)n1` was run?
A: Its activity increase over dofetilide control, less the hit threshold is -12%.

Q: How did the activity increase over dofetilide control, less the hit threshold turn out when `O=C(NCCc1nnc2ccc(NCc3ccc(Cl)cc3)nn12)c1ccccc1` was run?
A: The activity increase over dofetilide control, less the hit threshold was -11%.

Q: How did the activity increase over dofetilide control, less the hit threshold turn out when `OC(COC(c1ccccc1)c1ccccc1)CN1CCCCC1` (stereo unspecified) was run?
A: The activity increase over dofetilide control, less the hit threshold was -18%.

Q: For `CCc1cccc(C)c1NC(=O)Cc1ccsc1`, which activity increase over dofetilide control, less the hit threshold is on record?
A: Its activity increase over dofetilide control, less the hit threshold is -12%.

Q: `O=C(O)C1CCN1C1CCCCC1` (stereo unspecified) was tested. Which activity increase over dofetilide control, less the hit threshold did it give?
A: The activity increase over dofetilide control, less the hit threshold was -16%.

Q: `COC(=O)C1=C(C)NC2=C(C(=O)CCC2)C1c1ccc(-c2ccsc2C(=O)OC)o1` (stereo unspecified) was tested. Which activity increase over dofetilide control, less the hit threshold did it give?
A: Its activity increase over dofetilide control, less the hit threshold is 26% (active).

Q: With `Cc1[nH]n(-c2ccc(F)cc2)c(=O)c1/C=N/c1sc2c(c1C#N)CCCC2` as the compound, how does the activity increase over dofetilide control, less the hit threshold read?
A: The activity increase over dofetilide control, less the hit threshold was 41% (active).

Q: With `Cn1c(=O)c2sccc2n(Cc2cccc(Br)c2)c1=O` as the compound, how does the activity increase over dofetilide control, less the hit threshold read?
A: Its activity increase over dofetilide control, less the hit threshold is -11%.

Q: How did the activity increase over dofetilide control, less the hit threshold turn out when `COc1ccc(C2N=C(c3ccccc3)C(C)(C)N2O)cc1` (stereo unspecified) was run?
A: The activity increase over dofetilide control, less the hit threshold was -16%.

Q: Which activity increase over dofetilide control, less the hit threshold does the source give for `c1ccc(-c2ccnc3nc(N4CCN(c5ccccc5)CC4)nn23)cc1` here?
A: Its activity increase over dofetilide control, less the hit threshold is -35%.

Q: Which activity increase over dofetilide control, less the hit threshold does the source give for `Cc1ccc(N2C(=O)c3ccccc3C2(O)c2ncc[nH]2)cc1` (stereo unspecified) here?
A: The activity increase over dofetilide control, less the hit threshold was -18%.

Q: How did the activity increase over dofetilide control, less the hit threshold turn out when `Cc1cc(C)c(C(=O)c2ccc(C(=O)N3CCCCC3)cc2)c(C)c1` was run?
A: Its activity increase over dofetilide control, less the hit threshold is 23% (active).

Q: `CCn1c(O)c(N=NC2=NC(=O)CS2)c2cc(C)ccc21` was tested. Which activity increase over dofetilide control, less the hit threshold did it give?
A: The activity increase over dofetilide control, less the hit threshold was -10%.

Q: Which activity increase over dofetilide control, less the hit threshold does the source give for `O=C(O)CSCc1c(F)cccc1Cl` here?
A: The activity increase over dofetilide control, less the hit threshold was -7%.

Q: For `CCCCc1c(C)[nH]c(C(=O)OCC)c1C`, which activity increase over dofetilide control, less the hit threshold is on record?
A: The activity increase over dofetilide control, less the hit threshold was -14%.

Q: How did the activity increase over dofetilide control, less the hit threshold turn out when `CCN1C(=O)c2cccc3c(S(=O)(=O)NCC4CCCO4)ccc1c23` (stereo unspecified) was run?
A: The activity increase over dofetilide control, less the hit threshold was -22%.

Q: With `O=C(O)c1ccc(N=NNc2cccc([N+](=O)[O-])c2)cc1` as the compound, how does the activity increase over dofetilide control, less the hit threshold read?
A: Its activity increase over dofetilide control, less the hit threshold is -2%.

Q: `C=CCN(c1ccccc1)S(=O)(=O)c1cccc(C(=O)Nc2nnc(SCC)s2)c1` was tested. Which activity increase over dofetilide control, less the hit threshold did it give?
A: The activity increase over dofetilide control, less the hit threshold was -4%.

Q: For `COc1ccc(C(=O)CC(=O)C(=O)Nc2ccc(Cl)cc2)cc1`, which activity increase over dofetilide control, less the hit threshold is on record?
A: Its activity increase over dofetilide control, less the hit threshold is 9% (active).

Q: With `C=C(C)CSc1nc(N)cc(=O)[nH]1` as the compound, how does the activity increase over dofetilide control, less the hit threshold read?
A: Its activity increase over dofetilide control, less the hit threshold is -4%.

Q: Which activity increase over dofetilide control, less the hit threshold does the source give for `O=[N+]([O-])c1ccc(Nc2ccc(Cl)cc2)nc1` here?
A: The activity increase over dofetilide control, less the hit threshold was -17%.

Q: With `CNC(=O)c1cc(C(=O)c2ccc(F)cc2C(F)(F)F)c[nH]1` as the compound, how does the activity increase over dofetilide control, less the hit threshold read?
A: Its activity increase over dofetilide control, less the hit threshold is -7%.

Q: For `COc1ccc(C(=O)CNc2ccccc2C#N)cc1`, which activity increase over dofetilide control, less the hit threshold is on record?
A: The activity increase over dofetilide control, less the hit threshold was -11%.

Q: Which activity increase over dofetilide control, less the hit threshold does the source give for `Cc1nc(-c2cc(C#N)c(Sc3ccc(Cl)cc3Cl)nc2C)cs1` here?
A: The activity increase over dofetilide control, less the hit threshold was -4%.

Q: For `Cn1c(=S)[nH]c2sc3c(c2c1=O)CCC(C(C)(C)C)C3` (stereo unspecified), which activity increase over dofetilide control, less the hit threshold is on record?
A: Its activity increase over dofetilide control, less the hit threshold is 59% (active).

Q: `CCC1(c2ccc(Cl)cc2)NC(=S)N(c2ccc(C)c(C)c2)N1` (stereo unspecified) was tested. Which activity increase over dofetilide control, less the hit threshold did it give?
A: The activity increase over dofetilide control, less the hit threshold was 100% (active).

Q: With `COc1cc(/C=C/C(=O)N[C@@H](Cc2c[nH]c3ccccc23)C(=O)O)ccc1O` as the compound, how does the activity increase over dofetilide control, less the hit threshold read?
A: Its activity increase over dofetilide control, less the hit threshold is -8%.

Q: `C=CCn1c(=S)[nH]c2cc(-c3ccccc3)sc2c1=O` was tested. Which activity increase over dofetilide control, less the hit threshold did it give?
A: The activity increase over dofetilide control, less the hit threshold was 6% (active).

Q: How did the activity increase over dofetilide control, less the hit threshold turn out when `COCC(=O)Nc1cc(C)cn(Cc2c(F)cccc2Cl)c1=O` was run?
A: The activity increase over dofetilide control, less the hit threshold was -5%.

Q: For `Clc1ccc(N=NN2CCOCC2)cc1`, which activity increase over dofetilide control, less the hit threshold is on record?
A: The activity increase over dofetilide control, less the hit threshold was -8%.

Q: Which activity increase over dofetilide control, less the hit threshold does the source give for `Cc1cc(C(=O)NCc2ccc(S(N)(=O)=O)cc2)ccc1[N+](=O)[O-]` here?
A: Its activity increase over dofetilide control, less the hit threshold is -15%.

Q: `COc1ccc(-c2csc(NC(=S)NC(=O)c3cccs3)n2)cc1OC` was tested. Which activity increase over dofetilide control, less the hit threshold did it give?
A: The activity increase over dofetilide control, less the hit threshold was -1%.

Q: How did the activity increase over dofetilide control, less the hit threshold turn out when `CCn1c2ccccc2c2cc(NC(=O)COc3ccccc3)ccc21` was run?
A: The activity increase over dofetilide control, less the hit threshold was -20%.

Q: `Cc1ccccc1NC1=C/C(=N\S(=O)(=O)c2ccc(C(=O)O)cc2)c2ccccc2C1=O` was tested. Which activity increase over dofetilide control, less the hit threshold did it give?
A: Its activity increase over dofetilide control, less the hit threshold is -6%.

Q: With `CCCCOC(=O)c1ccc(NC(=S)NC(=O)c2c(Br)c(C)nn2C)cc1` as the compound, how does the activity increase over dofetilide control, less the hit threshold read?
A: Its activity increase over dofetilide control, less the hit threshold is 38% (active).

Q: `Cc1ccc(C(C)C)cc1S(=O)(=O)NC1CC(C)(C)NC(C)(C)C1` was tested. Which activity increase over dofetilide control, less the hit threshold did it give?
A: The activity increase over dofetilide control, less the hit threshold was -15%.

Q: Which activity increase over dofetilide control, less the hit threshold does the source give for `O=C(NC(=S)N1CCc2ccccc21)c1ccccc1Br` here?
A: Its activity increase over dofetilide control, less the hit threshold is 92% (active).

Q: How did the activity increase over dofetilide control, less the hit threshold turn out when `Cc1nc2c(C(=O)NCc3cccs3)cnn2c(C)c1Cc1ccccc1` was run?
A: The activity increase over dofetilide control, less the hit threshold was -12%.

Q: How did the activity increase over dofetilide control, less the hit threshold turn out when `Cc1ccc(C(C)NC(=O)c2cccs2)cc1C` (stereo unspecified) was run?
A: Its activity increase over dofetilide control, less the hit threshold is -21%.

Q: `O=C(NC(=S)NCc1ccccc1)c1cccs1` was tested. Which activity increase over dofetilide control, less the hit threshold did it give?
A: Its activity increase over dofetilide control, less the hit threshold is 23% (active).

Q: `CC(=O)Oc1c(-c2ccco2)oc2ccccc2c1=O` was tested. Which activity increase over dofetilide control, less the hit threshold did it give?
A: Its activity increase over dofetilide control, less the hit threshold is -1%.

Q: For `COCC1CCCN(C(=O)c2ccc3oc(C(C)C)nc3c2)C1` (stereo unspecified), which activity increase over dofetilide control, less the hit threshold is on record?
A: Its activity increase over dofetilide control, less the hit threshold is -12%.

Q: With `COc1ccc(-c2cc(C(F)(F)F)nc(SCC(=O)NCc3cccs3)n2)cc1` as the compound, how does the activity increase over dofetilide control, less the hit threshold read?
A: Its activity increase over dofetilide control, less the hit threshold is -18%.

Q: For `O=C(NCc1ccccc1)C(=O)Nc1nc(C23CC4CC(CC(C4)C2)C3)cs1`, which activity increase over dofetilide control, less the hit threshold is on record?
A: Its activity increase over dofetilide control, less the hit threshold is 18% (active).

Q: How did the activity increase over dofetilide control, less the hit threshold turn out when `NC(=O)CSc1nc2ccccc2c(=O)n1CCc1ccccc1` was run?
A: The activity increase over dofetilide control, less the hit threshold was -8%.

Q: For `C=C(C)C1CC=C(C)/C(=N/NC(=O)CCC(=O)Nc2ccccc2Cl)C1` (stereo unspecified), which activity increase over dofetilide control, less the hit threshold is on record?
A: Its activity increase over dofetilide control, less the hit threshold is -17%.

Q: With `Cc1cccc(Cn2c(O)c(N=NC(=S)Nc3ccccc3F)c3ccccc32)c1` as the compound, how does the activity increase over dofetilide control, less the hit threshold read?
A: Its activity increase over dofetilide control, less the hit threshold is 4% (active).

Q: How did the activity increase over dofetilide control, less the hit threshold turn out when `Oc1c(N=Nc2ccccn2)ccc2ccccc12` was run?
A: The activity increase over dofetilide control, less the hit threshold was -5%.

Q: For `O=C(Nc1ncc(Cc2ccc(C(F)(F)F)cc2)s1)c1ccc(-c2cccc([N+](=O)[O-])c2)o1`, which activity increase over dofetilide control, less the hit threshold is on record?
A: Its activity increase over dofetilide control, less the hit threshold is -14%.

Q: `COc1ccccc1C(=O)NNC(=O)C(=O)Nc1ccc(C)cc1` was tested. Which activity increase over dofetilide control, less the hit threshold did it give?
A: The activity increase over dofetilide control, less the hit threshold was 77% (active).

Q: Which activity increase over dofetilide control, less the hit threshold does the source give for `CCOC(=O)c1nnn(CC(=O)Nc2ccccc2OC)c1C(=O)OCC` here?
A: The activity increase over dofetilide control, less the hit threshold was -3%.

Q: `Cc1cccc(C)c1NC(=O)Cn1cnc2c(=O)n(C)c(=O)n(C)c21` was tested. Which activity increase over dofetilide control, less the hit threshold did it give?
A: Its activity increase over dofetilide control, less the hit threshold is -17%.
